Hsp70 act = switches on Hsp70 transcription. HeLa Hsp70 promoter luciferase reporter, luminescence; scaled: vehicle 0, proteasome-inhibitor control 100%. activation, % at 10 µM. hit rate 0.04% among 200,000;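 active means activation above the mean across all tested compounds plus 3 SD, cutoff set per campaign, cut at about 5.5% in these data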
TNF death inh = blocks TNF-alpha induced death of Jurkat FADD-/- cells; Jurkat FADD-/- TNF necroptosis rescue, ATP luminescence, 24 h; 0 = TNF only, 100 = no-TNF cells; activation (protection from cell death), % at 10 µM; hit rate 0.068% among 220,000;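 active means activation, meaning protection from cell death, of at least 50% relative to plate controls; inactive means activation below 50%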;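 further: necroptosis triggered by 40 ng/mL TNF-alpha added together with compound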
zVAD death inh = blocks zVAD induced death of L929 cells; L929 zVAD necroptosis rescue, ATP luminescence, 24 h; with zVAD 60 µM; viability rescue, % at 10 µM; hit rate 0.38% among 220,000;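 active means activation, scaled between plate controls, above about 75%, limit read from the data; inactive means activation under that limit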
HSF1 activator = increases HSF-1 driven luciferase reporter signal; NIH3T3-HGL HSF-1 luciferase reporter, MG132, 8 h; 100% = twice DMSO control signal; hit rate 1.7% among 300,000; AID 504408; activation, % at 9 µM;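 active means mean replicate activation of at least 50% with a set share of replicates each reaching 50%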
Of the large screens only hits and unclear results are named; the others gave an inactive call. Rows were chosen to be rich in hits. Some 1.9% of all compounds tested hit in one or more screens of this group.

CC(=O)Nc1ccc(NC(=O)COC(=O)[C@@H](NC(=O)c2ccc(F)cc2)C(C)C)cc1	HSF1 activator 62.0
CN1C/C(=C\c2ccc(N3CCOCC3)cc2)C(=O)/C(=C/c2ccc(N3CCOCC3)cc2)C1	HSF1 activator 133
COc1cccc(-c2nc(N3CCN(c4ccccc4)CC3)c3ccccc3n2)c1O	HSF1 activator 66
O=C(COC(=O)c1ccccc1)c1ccc(Br)cc1	HSF1 activator 58
Cc1onc(-c2ccccc2)c1C(=O)N/N=C/c1cccc(O)c1	HSF1 activator 67
FC(F)(F)c1cnc(Sc2nnc(-c3cccs3)n2CC2CCCO2)c(Cl)c1 (centres undefined)	none
Cn1cc(C(=O)N/N=C/C=C/c2ccccc2)ccc1=O	none
Nc1nc2c(-c3ccc(Br)cc3)nnn2c2ccccc12	HSF1 activator 56 (no result: Hsp70 act, TNF death inh, zVAD death inh)
O=C(CSc1cn(Cc2ccccc2)c2ccccc12)Nc1nccs1	HSF1 activator 65
O=C(CSC(=S)N1CCSCC1)c1ccccc1	HSF1 activator 60.2
Cc1ccnc(NC(=O)c2sc3cc(Cl)ccc3c2Cl)c1	HSF1 activator 54.3
CCOCCCN(C(=O)c1snc(C(N)=O)c1N)C(C(=O)NCCC(C)C)c1ccc(F)cc1 (centres undefined)	HSF1 activator 53.3 (no result: Hsp70 act, TNF death inh, zVAD death inh)
Cc1ccc(C(=O)Nc2ccc(Cl)cc2C)c(Cl)c1	HSF1 activator 67
Cn1c(CSc2nc3ccccc3n2C)nc2ccccc21	HSF1 activator 70
O=C(Cc1ccccc1F)Nc1ccc(SC(F)F)cc1	HSF1 activator 59.2
CCc1nc2ccc(C(=O)NC3CCC(C)CC3)cc2nc1CC (centres undefined)	none (no result: Hsp70 act, TNF death inh, zVAD death inh)
O=c1oc(Nc2cccc(Cl)c2)nc2ccccc12	HSF1 activator 67
COc1ccc(CNCC(O)COc2ccc(C(C)(C)c3ccccc3)cc2)cc1 (centres undefined)	HSF1 activator 194 (no result: Hsp70 act, TNF death inh, zVAD death inh)
CCOc1ccc2ncc(S(=O)(=O)c3ccc(C)cc3)c(N3CCC4(CC3)OCCO4)c2c1	HSF1 activator 104
CC1CC2(CCCCC2)Nc2ccc3ccccc3c21 (centres undefined)	HSF1 activator 58
CCC(C)(C)c1ccc(OCCCC[n+]2cccc(C)c2)c(C(C)(C)CC)c1	none
c1csc(CSc2nc3ccccc3s2)c1	HSF1 activator 56
O=S(=O)(Nc1nc2ccccc2nc1Cl)c1cccc(C(F)(F)F)c1	none (no result: Hsp70 act, TNF death inh, zVAD death inh)
Cc1ccc(Sc2ccc(NC(=O)CCl)cc2)c(C)c1	HSF1 activator 75.7
CSc1ccc(-c2nnn(Cc3ccccn3)n2)cc1	HSF1 activator 77.3
COc1ccc(CN(C)Cc2c(O)ccc3cc(Br)ccc23)cc1OC	HSF1 activator 114 (no result: Hsp70 act, TNF death inh, zVAD death inh)
COc1ccc(/C=C/C(=O)NCC(=O)N/N=C/c2cc(Br)ccc2OC)cc1	none
COc1ccc(/C=C/C(=O)c2cc(Cl)ccc2O)c(OC)c1	HSF1 activator 64.4 (no result: Hsp70 act)
CCc1nc(SCC(=O)Nc2ccc(N(C)C)cc2)c2ccccc2n1	none (no result: Hsp70 act)
Cc1c(OC(C)C(=O)NCC(O)c2ccccc2)ccc2c3c(c(=O)oc12)CCC3 (centres undefined)	none (no result: Hsp70 act, TNF death inh, zVAD death inh)
O=C(Nc1ccc(Nc2ccccc2)cc1)c1ccccc1	none (no result: Hsp70 act, TNF death inh, zVAD death inh)
O=[N+]([O-])c1cc(Cl)ccc1N1CCCCC1	none
CCC(=O)c1cn([C@@H](CCC(OC)OC)CC(=O)OC(C)(C)C)cc1CC	none (no result: Hsp70 act, TNF death inh, zVAD death inh)
CC(=O)OCC1=C(C(=O)O)N2C(=O)C(NC(=O)CCn3nc(C(F)(F)F)c(Br)c3C3CC3)C2SC1 (centres undefined)	none
O=C(COC(=O)/C=C/c1ccccc1)NNC(=O)c1ccc([N+](=O)[O-])cc1	none (no result: Hsp70 act, TNF death inh, zVAD death inh)
CC1Cc2cc(/C(O)=C3/C(=O)C(=O)N(CCN4CCOCC4)C3c3ccc([N+](=O)[O-])cc3)ccc2O1 (centres undefined)	none (no result: Hsp70 act, TNF death inh, zVAD death inh)
C=CCn1c(-c2csc(-c3ccccc3)n2)n[nH]c1=S	none
O=C(Nc1ncc(Cc2ccc(SC(F)F)cc2)s1)c1ccccc1	none
Cn1c(=O)n(CCN2CCOCC2)c(=O)c2c1nc1n2CCN1c1ccccc1	none (no result: HSF1 activator)
O=C(Nc1ccc(N2CCCCCC2)cc1)c1ccccc1Cl	HSF1 activator 60
COC(=O)c1cccc(CSc2nc3ccccc3[nH]2)c1	HSF1 activator 54.6
COc1cccc(-c2nnc(N)o2)c1	none (no result: Hsp70 act)
Cc1ccc(C)c(N2CCN(C3CCCCC3NS(=O)(=O)c3ccccc3)CC2)c1 (centres undefined)	none (no result: Hsp70 act, TNF death inh, zVAD death inh)
Cc1cccc(/C=C/C(=O)c2ccc(NC3=NCCCS3)cc2)c1	HSF1 activator 73.9
Cc1c(-n2c(O)c(C3=c4ccccc4=NC3=O)sc2=O)c(=O)n(-c2ccccc2)n1C	none
Cc1ccc(NC(=O)c2cnn(-c3ccccc3)c2C)cc1	HSF1 activator 72.0 (no result: Hsp70 act, TNF death inh, zVAD death inh)

From PubChem BioAssay
